Our source for the binding signal values is PMC7862700, “An all-to-all approach to the identification of sequence-specific readers for epigenetic DNA modifications on cytosine”.

Experiment in all cases: DAPPL (digital affinity profiling via proximity ligation, sequencing); 10 mM Tris-HCl pH 7.5, 50 mM NaCl, 1 mM DTT, 4% glycerol, room temperature, 30 min; GST-TFs on glutathione beads, 16-mer random dsDNA library, 0.1% formaldehyde crosslink after washing; high values mean tight binding
One experiment addresses T1, FEV (Homo sapiens, UniProt Q99581 1-238).
T1 sequence: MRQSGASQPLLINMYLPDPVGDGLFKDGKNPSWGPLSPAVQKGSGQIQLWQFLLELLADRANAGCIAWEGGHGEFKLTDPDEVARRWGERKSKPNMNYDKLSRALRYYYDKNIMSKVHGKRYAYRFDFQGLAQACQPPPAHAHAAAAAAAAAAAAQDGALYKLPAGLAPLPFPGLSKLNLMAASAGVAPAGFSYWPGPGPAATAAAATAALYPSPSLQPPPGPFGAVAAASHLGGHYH
The following applies: protein: recombinant; tags: N-terminal GST; dsDNA, one strand shown. An outline of the steps: (§1)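 Human transcription factors fused to GST were expressed in yeast, captured on glutathione beads, given DNA barcodes and pooled with a GST-only negative control. Pools were incubated with 200 nmole of a 16-mer random double-stranded DNA library in Tris/NaCl/DTT/glycerol buffer at room temperature for 30 min. They were then washed, crosslinked with 0.1% formaldehyde, proximity-ligated (BsaI/T4 ligase, 1 h, 37 °C), PCR-amplified and sequenced on an Illumina NextSeq500. Binding signal is each 6-mer's read frequency for a factor divided by its frequency for the GST control.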

For another experiment, the target named is ETV5 (Homo sapiens, UniProt P41161 1-510). The note with it: protein: recombinant; tags: N-terminal GST; dsDNA, one strand shown. The essentials:
as §1

Another experiment addresses HSF1 (Homo sapiens, UniProt Q00613 1-529). The following applies: protein: recombinant; tags: N-terminal GST; chain copies: 3; dsDNA, one strand shown. An outline of the steps: as §1
Another experiment has as its target T2, SPIC (Homo sapiens, UniProt Q8N5J4 1-248).
T2 sequence: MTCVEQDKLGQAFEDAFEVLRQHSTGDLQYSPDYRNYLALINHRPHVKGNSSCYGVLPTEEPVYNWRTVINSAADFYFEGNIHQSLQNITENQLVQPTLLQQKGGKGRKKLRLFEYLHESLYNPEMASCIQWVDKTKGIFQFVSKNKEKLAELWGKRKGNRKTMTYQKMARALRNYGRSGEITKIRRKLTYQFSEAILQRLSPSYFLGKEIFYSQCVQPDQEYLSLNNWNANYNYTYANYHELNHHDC
The following applies: protein: recombinant; tags: N-terminal GST; dsDNA, one strand shown. An outline of the steps:
as §1

The target in a further experiment is ELF4 (Homo sapiens, UniProt Q99607 1-663). The note with it: protein: recombinant; tags: N-terminal GST; dsDNA, one strand shown. The essentials:
as §1

The target in the next experiment is T3, ELK4 (Homo sapiens, UniProt P28324-2 1-405).
T3 sequence: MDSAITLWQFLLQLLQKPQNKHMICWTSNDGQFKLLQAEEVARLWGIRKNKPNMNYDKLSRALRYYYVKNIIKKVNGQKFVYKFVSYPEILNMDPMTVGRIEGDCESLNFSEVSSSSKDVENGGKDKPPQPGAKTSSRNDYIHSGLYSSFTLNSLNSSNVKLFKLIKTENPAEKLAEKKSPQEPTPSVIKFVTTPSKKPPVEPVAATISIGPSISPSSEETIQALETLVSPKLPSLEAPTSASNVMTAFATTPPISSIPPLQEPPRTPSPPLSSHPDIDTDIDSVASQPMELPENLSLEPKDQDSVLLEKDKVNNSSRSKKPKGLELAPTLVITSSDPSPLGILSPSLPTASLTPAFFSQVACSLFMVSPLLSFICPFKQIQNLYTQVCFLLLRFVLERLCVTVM
The following applies: protein: recombinant; tags: N-terminal GST; dsDNA, one strand shown. The essentials:
as §1

Another experiment has as its target T4, ETV2 (Homo sapiens, UniProt O00321 1-342).
T4 sequence: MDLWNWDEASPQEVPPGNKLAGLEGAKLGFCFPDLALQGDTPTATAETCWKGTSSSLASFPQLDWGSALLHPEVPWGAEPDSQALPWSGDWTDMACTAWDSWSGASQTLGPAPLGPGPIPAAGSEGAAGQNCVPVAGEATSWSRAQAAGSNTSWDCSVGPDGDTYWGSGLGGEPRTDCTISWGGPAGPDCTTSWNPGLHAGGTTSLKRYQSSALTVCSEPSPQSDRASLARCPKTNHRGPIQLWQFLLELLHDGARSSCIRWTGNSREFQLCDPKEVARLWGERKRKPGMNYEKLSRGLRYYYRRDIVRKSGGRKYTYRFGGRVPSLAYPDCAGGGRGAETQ
The note with it: protein: recombinant; tags: N-terminal GST; dsDNA, one strand shown. An outline of the steps:
as §1

The next experiment addresses T5, ELF3 (Homo sapiens, UniProt P78545 1-371).
T5 sequence: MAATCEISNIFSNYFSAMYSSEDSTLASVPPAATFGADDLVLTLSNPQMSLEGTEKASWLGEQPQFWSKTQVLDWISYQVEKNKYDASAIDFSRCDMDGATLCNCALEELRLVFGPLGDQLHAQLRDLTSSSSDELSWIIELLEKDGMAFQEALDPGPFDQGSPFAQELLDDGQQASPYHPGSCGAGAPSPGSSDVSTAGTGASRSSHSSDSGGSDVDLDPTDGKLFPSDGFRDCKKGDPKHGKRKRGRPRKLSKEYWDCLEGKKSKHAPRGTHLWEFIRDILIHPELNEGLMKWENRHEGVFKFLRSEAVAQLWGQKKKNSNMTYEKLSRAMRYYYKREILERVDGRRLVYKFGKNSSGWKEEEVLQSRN
The following applies: protein: recombinant; tags: N-terminal GST; dsDNA, one strand shown. An outline of the steps:
as §1

For a further experiment, the target named is CRX (Homo sapiens, UniProt O43186 1-299). The following applies: protein: recombinant; tags: N-terminal GST; dsDNA, one strand shown. The essentials:
as §1

Another experiment deals with ETV1 (Homo sapiens, UniProt P50549 1-477). The following applies: protein: recombinant; tags: N-terminal GST; dsDNA, one strand shown. The essentials:
as §1

A further experiment addresses T6, ERF (Homo sapiens, UniProt P50548 1-548).
T6 sequence: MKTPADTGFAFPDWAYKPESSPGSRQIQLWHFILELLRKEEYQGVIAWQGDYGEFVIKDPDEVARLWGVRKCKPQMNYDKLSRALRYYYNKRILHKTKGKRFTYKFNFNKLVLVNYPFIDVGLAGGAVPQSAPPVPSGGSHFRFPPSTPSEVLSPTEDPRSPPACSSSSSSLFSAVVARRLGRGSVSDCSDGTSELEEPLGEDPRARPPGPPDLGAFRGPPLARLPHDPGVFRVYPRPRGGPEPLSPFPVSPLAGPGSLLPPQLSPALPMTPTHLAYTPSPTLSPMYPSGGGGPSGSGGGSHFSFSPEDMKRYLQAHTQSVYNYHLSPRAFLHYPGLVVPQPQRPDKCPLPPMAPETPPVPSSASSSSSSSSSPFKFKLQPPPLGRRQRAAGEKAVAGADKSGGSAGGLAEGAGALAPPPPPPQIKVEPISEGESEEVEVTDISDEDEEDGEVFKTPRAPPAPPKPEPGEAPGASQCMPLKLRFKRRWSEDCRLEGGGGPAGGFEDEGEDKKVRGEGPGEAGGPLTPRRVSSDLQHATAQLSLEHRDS
The following applies: protein: recombinant; tags: N-terminal GST; dsDNA, one strand shown. The essentials: as §1

Another experiment addresses T7, ETV3L (Homo sapiens, UniProt Q6ZN32 1-361).
T7 sequence: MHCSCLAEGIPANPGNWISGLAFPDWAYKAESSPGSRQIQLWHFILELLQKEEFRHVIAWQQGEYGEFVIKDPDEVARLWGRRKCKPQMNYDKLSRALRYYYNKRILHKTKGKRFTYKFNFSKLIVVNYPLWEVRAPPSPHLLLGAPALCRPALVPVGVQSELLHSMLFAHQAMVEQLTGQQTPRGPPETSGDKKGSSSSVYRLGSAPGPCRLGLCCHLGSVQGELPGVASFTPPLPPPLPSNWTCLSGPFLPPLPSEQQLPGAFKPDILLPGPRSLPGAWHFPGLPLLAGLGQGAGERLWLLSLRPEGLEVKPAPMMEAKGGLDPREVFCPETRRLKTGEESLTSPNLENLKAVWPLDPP
The note with it: protein: recombinant; tags: N-terminal GST; dsDNA, one strand shown. The essentials:
as §1

For another experiment, the target named is T8, ETS2 (Homo sapiens, UniProt P15036 1-469).
T8 sequence: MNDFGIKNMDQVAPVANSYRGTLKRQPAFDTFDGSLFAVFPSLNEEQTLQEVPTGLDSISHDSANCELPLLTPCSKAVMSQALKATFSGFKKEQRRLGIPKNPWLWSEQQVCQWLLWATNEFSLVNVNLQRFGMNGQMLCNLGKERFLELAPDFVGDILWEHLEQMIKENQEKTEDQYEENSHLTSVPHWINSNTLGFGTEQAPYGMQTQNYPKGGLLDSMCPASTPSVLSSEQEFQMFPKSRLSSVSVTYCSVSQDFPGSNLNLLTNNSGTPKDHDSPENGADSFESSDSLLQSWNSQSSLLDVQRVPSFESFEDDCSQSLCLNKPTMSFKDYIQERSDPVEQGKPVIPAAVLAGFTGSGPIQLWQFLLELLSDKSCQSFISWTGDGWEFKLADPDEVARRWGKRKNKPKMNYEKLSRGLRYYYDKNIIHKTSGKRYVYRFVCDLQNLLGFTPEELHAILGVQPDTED
The following applies: protein: recombinant; tags: N-terminal GST; dsDNA, one strand shown. An outline of the steps:
as §1

The next experiment addresses T9, SPDEF (Homo sapiens, UniProt O95238 1-335).
T9 sequence: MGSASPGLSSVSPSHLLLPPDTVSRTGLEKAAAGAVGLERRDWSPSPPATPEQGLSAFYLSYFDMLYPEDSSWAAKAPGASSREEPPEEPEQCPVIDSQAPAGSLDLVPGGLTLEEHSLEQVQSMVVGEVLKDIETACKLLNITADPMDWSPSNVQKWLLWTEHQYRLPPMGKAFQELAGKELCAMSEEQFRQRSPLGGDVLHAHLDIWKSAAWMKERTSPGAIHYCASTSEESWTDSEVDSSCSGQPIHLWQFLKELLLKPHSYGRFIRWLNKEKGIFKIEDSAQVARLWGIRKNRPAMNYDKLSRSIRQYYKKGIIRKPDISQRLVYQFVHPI
The note with it: protein: recombinant; tags: N-terminal GST; dsDNA, one strand shown. An outline of the steps:
as §1

The target of a further experiment is T10, ETV7 (Homo sapiens, UniProt Q9Y603 1-341).
T10 sequence: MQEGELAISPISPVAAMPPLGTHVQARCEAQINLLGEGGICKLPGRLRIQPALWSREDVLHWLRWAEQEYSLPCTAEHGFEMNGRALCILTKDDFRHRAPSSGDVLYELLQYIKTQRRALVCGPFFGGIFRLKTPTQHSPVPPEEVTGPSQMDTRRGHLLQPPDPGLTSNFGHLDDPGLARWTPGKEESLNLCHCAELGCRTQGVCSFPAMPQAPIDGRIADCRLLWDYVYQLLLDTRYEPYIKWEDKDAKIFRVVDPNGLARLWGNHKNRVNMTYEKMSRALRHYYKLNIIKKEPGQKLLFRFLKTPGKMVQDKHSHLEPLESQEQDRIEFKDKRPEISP
The following applies: protein: recombinant; tags: N-terminal GST; dsDNA, one strand shown. An outline of the steps: as §1

For another experiment, the target named is T11, ELF5 (Homo sapiens, UniProt Q9UKW6-2 1-255).
T11 sequence: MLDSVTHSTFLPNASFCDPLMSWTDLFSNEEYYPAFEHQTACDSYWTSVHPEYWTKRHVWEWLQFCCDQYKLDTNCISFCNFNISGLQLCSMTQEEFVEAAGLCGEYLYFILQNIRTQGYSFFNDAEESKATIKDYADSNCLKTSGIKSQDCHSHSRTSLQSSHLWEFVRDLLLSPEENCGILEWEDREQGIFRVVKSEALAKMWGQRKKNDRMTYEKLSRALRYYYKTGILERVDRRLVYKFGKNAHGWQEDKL
The following applies: protein: recombinant; tags: N-terminal GST; dsDNA, one strand shown. The essentials: as §1

In the next experiment the target is T12, ETV3 (Homo sapiens, UniProt P41162-2 1-143).
T12 sequence: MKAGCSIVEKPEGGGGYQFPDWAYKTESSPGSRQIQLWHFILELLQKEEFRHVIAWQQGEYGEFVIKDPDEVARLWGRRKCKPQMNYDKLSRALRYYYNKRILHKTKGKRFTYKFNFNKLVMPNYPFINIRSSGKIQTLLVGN
The note with it: protein: recombinant; tags: N-terminal GST; dsDNA, one strand shown. The essentials:
as §1

For another experiment, the target named is ETV6 (Homo sapiens, UniProt P41212 1-452). The following applies: protein: recombinant; tags: N-terminal GST; dsDNA, one strand shown. The essentials:
as §1

ETV6, sequence (P41212 whole entry): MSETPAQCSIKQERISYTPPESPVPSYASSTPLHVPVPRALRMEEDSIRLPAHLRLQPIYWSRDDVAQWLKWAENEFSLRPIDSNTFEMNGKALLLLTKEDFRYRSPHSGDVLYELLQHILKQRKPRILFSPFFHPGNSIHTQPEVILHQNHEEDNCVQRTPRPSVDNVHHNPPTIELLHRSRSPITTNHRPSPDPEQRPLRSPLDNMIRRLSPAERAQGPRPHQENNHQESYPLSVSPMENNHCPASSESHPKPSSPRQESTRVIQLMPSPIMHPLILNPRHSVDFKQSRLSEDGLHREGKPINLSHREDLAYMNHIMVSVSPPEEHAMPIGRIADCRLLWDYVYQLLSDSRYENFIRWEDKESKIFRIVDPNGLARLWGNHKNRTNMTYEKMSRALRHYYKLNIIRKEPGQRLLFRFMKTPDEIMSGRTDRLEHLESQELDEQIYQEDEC
ETV5, sequence (P41161 whole entry): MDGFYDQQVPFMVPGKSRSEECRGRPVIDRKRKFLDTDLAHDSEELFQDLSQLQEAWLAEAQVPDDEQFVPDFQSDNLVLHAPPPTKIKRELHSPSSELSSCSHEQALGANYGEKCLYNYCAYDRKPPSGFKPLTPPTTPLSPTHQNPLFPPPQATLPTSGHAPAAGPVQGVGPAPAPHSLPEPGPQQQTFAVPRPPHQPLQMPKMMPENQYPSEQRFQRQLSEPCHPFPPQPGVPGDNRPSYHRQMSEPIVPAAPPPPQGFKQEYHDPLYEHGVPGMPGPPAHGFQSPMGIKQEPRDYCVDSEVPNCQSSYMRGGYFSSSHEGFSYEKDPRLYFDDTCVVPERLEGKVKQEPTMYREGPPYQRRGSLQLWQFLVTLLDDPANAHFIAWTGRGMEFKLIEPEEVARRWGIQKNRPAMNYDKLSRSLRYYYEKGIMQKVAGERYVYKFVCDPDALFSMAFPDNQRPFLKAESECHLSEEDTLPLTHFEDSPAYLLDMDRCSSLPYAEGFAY
ELF4, sequence (Q99607 whole entry): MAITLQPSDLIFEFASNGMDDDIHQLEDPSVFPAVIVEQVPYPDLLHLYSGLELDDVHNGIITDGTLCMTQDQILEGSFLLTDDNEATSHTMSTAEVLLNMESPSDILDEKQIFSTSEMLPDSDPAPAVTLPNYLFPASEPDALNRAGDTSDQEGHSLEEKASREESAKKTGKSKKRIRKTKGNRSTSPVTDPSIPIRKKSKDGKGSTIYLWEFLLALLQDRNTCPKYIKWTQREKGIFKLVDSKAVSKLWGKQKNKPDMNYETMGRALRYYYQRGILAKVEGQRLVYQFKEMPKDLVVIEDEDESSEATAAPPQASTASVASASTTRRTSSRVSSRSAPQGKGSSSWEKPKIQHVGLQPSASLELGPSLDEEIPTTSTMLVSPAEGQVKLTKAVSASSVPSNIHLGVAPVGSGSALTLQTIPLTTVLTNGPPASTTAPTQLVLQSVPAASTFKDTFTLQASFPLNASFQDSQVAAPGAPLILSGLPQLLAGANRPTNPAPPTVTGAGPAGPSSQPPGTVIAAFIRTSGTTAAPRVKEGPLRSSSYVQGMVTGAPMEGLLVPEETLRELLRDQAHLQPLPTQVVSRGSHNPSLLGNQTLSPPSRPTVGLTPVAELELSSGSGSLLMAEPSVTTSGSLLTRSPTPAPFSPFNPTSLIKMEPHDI
CRX, sequence (O43186 whole entry): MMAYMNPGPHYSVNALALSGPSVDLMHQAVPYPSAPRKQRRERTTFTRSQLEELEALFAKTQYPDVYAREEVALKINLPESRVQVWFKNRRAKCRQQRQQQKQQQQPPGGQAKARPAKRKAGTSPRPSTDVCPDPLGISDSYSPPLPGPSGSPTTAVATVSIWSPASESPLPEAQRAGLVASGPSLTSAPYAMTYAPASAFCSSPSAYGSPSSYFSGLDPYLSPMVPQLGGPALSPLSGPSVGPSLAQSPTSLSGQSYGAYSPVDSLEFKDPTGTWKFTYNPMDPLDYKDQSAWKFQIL
ETV1, sequence (P50549 whole entry): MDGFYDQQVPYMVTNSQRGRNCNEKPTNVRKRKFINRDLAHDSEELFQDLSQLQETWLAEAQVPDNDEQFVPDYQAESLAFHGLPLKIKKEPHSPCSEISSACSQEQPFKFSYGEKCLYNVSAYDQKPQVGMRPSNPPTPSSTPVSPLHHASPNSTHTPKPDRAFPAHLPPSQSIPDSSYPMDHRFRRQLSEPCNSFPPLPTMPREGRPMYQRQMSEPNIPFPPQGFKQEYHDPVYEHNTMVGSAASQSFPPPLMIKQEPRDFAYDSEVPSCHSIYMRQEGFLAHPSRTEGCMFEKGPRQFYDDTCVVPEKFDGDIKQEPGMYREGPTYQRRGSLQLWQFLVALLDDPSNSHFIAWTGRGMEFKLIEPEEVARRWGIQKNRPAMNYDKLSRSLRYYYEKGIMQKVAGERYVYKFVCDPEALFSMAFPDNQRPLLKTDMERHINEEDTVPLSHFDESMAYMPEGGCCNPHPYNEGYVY
HSF1, sequence (Q00613 whole entry): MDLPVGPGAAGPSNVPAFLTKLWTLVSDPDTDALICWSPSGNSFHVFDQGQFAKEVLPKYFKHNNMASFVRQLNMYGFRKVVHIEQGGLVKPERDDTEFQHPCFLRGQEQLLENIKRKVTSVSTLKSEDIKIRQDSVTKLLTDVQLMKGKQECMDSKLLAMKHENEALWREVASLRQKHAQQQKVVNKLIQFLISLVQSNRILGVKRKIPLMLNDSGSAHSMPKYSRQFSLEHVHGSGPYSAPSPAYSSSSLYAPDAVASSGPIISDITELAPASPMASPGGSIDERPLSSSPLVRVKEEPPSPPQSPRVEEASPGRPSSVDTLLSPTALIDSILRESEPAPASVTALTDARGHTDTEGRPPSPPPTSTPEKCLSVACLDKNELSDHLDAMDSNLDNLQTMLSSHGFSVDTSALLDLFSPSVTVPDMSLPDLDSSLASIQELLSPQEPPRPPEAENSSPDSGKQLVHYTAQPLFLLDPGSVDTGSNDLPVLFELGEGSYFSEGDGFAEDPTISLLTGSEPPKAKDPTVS

As to AACTTA, the binding signal with FEV was 1.2 fold enrichment (6-mer frequency, TF over GST control); with ETV5, 1.23 fold enrichment (6-mer frequency, TF over GST control); in the experiment with HSF1, 1.41 fold enrichment (6-mer frequency, TF over GST control); with SPIC it was 1.27 fold enrichment (6-mer frequency, TF over GST control); with ELF4, 1.19 fold enrichment (6-mer frequency, TF over GST control); with ELK4, 1.22 fold enrichment (6-mer frequency, TF over GST control). Also, the binding signal in the experiment with ETV2 was 1.08 fold enrichment (6-mer frequency, TF over GST control); in the experiment with ELF3, 1.12 fold enrichment (6-mer frequency, TF over GST control); with CRX, 1.72 fold enrichment (6-mer frequency, TF over GST control); in the experiment with ETV1, 1.22 fold enrichment (6-mer frequency, TF over GST control); with ERF, 1.29 fold enrichment (6-mer frequency, TF over GST control); with ETV3L, 1.14 fold enrichment (6-mer frequency, TF over GST control). Besides, the binding signal is 1.22 fold enrichment (6-mer frequency, TF over GST control) with ETS2; 1.16 fold enrichment (6-mer frequency, TF over GST control) in the experiment with SPDEF; 1.14 fold enrichment (6-mer frequency, TF over GST control) with ETV7; 1.25 fold enrichment (6-mer frequency, TF over GST control) with ELF5; 1.14 fold enrichment (6-mer frequency, TF over GST control) with ETV3; 1.32 fold enrichment (6-mer frequency, TF over GST control) with ETV6.
